# Results filed as inconclusive are left out. The source made the active and inactive calls. How the source made its calls: active means hit-call score of the fitted dose curve at least 0.9, where 1 is the maximum; inconclusive means response in the unintended direction; inactive means score below 0.9. Where a SMILES comes first, the peptide text is derived from it. Bridges are numbered along the chain shown (N, C = ends). [ ]: non-standard residue; d: D form. hArg = N=C(N)NCCCC[C@H](N)C(=O)O; Mpa = O=C(O)CCS
# Tested on: not listed separately
# Test: TOX21_p53_BLA_p5_viability: Viability Assessment in the Tox21 HCT-116 p53 Agonism Beta-lactamase Assay, Phase 5 (AID 2283600)
# In short: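 Compounds, pinned from DMSO at 217-fold dilution, were left on the cells for 16 h. The viability endpoint was ATP content measured by CellTiter-Glo luminescence, where falling signal reflects cytotoxicity.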
row,SMILES,outcome
1,CC(=NCc1ccccc1)c1ccccc1O,inactive
2,C[C@H](O)C(=O)Nc1c(I)c(C(=O)NC(CO)CO)c(I)c(C(=O)NC(CO)CO)c1I,inactive
3,CC1CCCC(C)N1NC(=O)c1ccc(Cl)c(S(N)(=O)=O)c1 (centres undefined),inactive
4,CC(=O)N[C@@H](CC(=O)N[C@@H](CCC(=O)O)C(=O)O)C(=O)O,inactive
5,C[C@]12CC[C@@H]3c4ccc(OC(=O)c5ccccc5)cc4CC[C@H]3[C@@H]1CC[C@@H]2O,inactive
6,CC1OCCC1=O (centres undefined),inactive
7,CC(C)(C)c1ccc(C=O)cc1,inactive
8,CC(C)NC[C@@H](O)COc1cccc2ccccc12,inactive
9,CC(C)CCC[C@@H](C)[C@H]1CC(=O)C2=C3CC[C@H]4C[C@@H](O)CC[C@]4(C)[C@H]3CC[C@@]21C,inactive
10,C[C@H]1NCc2cc(-c3ccc4c(=O)c(C(=O)O)cn(C5CC5)c4c3OC(F)F)ccc21,inactive
11,Clc1ccc2nsnc2c1NC1=NCCN1,inactive
12,CC[C@H]1OC(=O)C[C@@H](O)[C@H](C)[C@@H](O[C@@H]2O[C@H](C)[C@@H](O)[C@H](N(C)C)[C@H]2O)[C@@H](CCN2C[C@H](C)C[C@H](C)C2)C[C@@H](C)C(=O)/C=C/C(C)=C/[C@@H]1CO[C@@H]1O[C@H](C)[C@@H](O)[C@@H](OC)[C@H]1OC,inactive
13,CC(Oc1ccccc1)C(=O)N[C@@H]1C(=O)N2[C@@H]1SC(C)(C)[C@@H]2C(=O)O (some centres undefined),inactive
14,CCC1NC(=O)c2cc(S(N)(=O)=O)c(Cl)cc2N1 (centres undefined),inactive
15,C1=C\CC/C=C\CC/1,inactive
16,CC(C)C[C@H](NC(=O)[C@@H](Cc1c[nH]c2ccccc12)NC(=O)[C@H](Cc1ccc(O)cc1)NC(=O)[C@H](CO)NC(=O)[C@H](Cc1c[nH]c2ccccc12)NC(=O)[C@H](Cc1cnc[nH]1)NC(=O)[C@@H]1CCC(=O)N1)C(=O)N[C@@H](CCCN=C(N)N)C(=O)N1CCC[C@@H]1C(=O)NCC(N)=O,inactive
17,O=C(COCCOCCOCC(=O)Nc1c(I)cc(I)c(C(=O)O)c1I)Nc1c(I)cc(I)c(C(=O)O)c1I,inactive
18,COc1ccc(CCC(=O)c2c(O)cc(O[C@@H]3O[C@H](CO)[C@@H](O)[C@H](O)[C@H]3O[C@@H]3O[C@@H](C)[C@H](O)[C@@H](O)[C@H]3O)cc2O)cc1O,inactive
19,COc1ccc(NS(=O)(=O)c2ccc(N)cc2)nn1,inactive
20,CCOC(=O)c1ccc(OC(=O)CCCCCN=C(N)N)cc1,inactive
21,O=Nc1ccc(NO)cc1,inactive

# Target: Cellular tumor antigen p53 (Homo sapiens) (UniProt P04637)
# Test: TOX21_p53_BLA_p4_ratio: Tox21 HCT-116 p53 Agonism Beta-lactamase Assay, Ratio, Phase 4 (AID 2283601)
# In short: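 HCT-116 p53 beta-lactamase reporter cells (4000/well) preincubated 5 h, then compound (217-fold dilution of DMSO stock) for 16 h at 37C. CCF4-AM substrate added 2 h at room temperature; 460/530 nm emission ratio fitted upward versus DMSO.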
# Sequence of Cellular tumor antigen p53 (Homo sapiens) (P04637 whole entry, looked up): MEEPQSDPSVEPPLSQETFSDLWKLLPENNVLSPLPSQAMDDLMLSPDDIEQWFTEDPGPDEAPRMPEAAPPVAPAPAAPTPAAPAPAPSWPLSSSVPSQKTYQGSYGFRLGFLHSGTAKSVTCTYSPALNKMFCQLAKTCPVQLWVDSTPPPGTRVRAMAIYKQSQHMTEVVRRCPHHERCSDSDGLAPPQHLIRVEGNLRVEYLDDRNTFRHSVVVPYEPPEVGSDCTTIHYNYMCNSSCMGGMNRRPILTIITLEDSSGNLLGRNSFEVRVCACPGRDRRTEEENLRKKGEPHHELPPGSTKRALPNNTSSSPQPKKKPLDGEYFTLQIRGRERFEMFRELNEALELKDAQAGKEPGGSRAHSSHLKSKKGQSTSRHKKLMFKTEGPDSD
row,SMILES,outcome
1,CC(=NCc1ccccc1)c1ccccc1O,inactive
2,O=C1c2ccccc2C(=O)C1c1ccccc1,inactive
3,CCOc1ccc2ccccc2c1C(=O)N[C@@H]1C(=O)N2[C@@H]1SC(C)(C)[C@@H]2C(=O)O,inactive
4,C[C@H](O)C(=O)Nc1c(I)c(C(=O)NC(CO)CO)c(I)c(C(=O)NC(CO)CO)c1I,inactive
5,Nc1nc2c(ncn2COCCO)c(=O)[nH]1,inactive
6,Nc1ccc(Cl)cc1[N+](=O)[O-],inactive
7,C=CC(=O)OCCOCCOC(=O)C=C,inactive
8,CC(=O)N[C@@H](CC(=O)N[C@@H](CCC(=O)O)C(=O)O)C(=O)O,inactive
9,CNCC(=O)N[C@@H](CCCN=C(N)N)C(=O)N[C@H](C(=O)N[C@@H](Cc1ccc(O)cc1)C(=O)N[C@H](C(=O)N[C@@H](Cc1cnc[nH]1)C(=O)N1CCC[C@H]1C(=O)N[C@@H](C)C(=O)O)C(C)C)C(C)C,inactive
10,FC1(F)C(F)(F)C(F)(F)C2(F)C(F)(F)C(F)(F)C(F)(F)C(F)(F)C2(F)C1(F)F (centres undefined),inactive
11,O=C(O)Cc1csc(-c2ccc(Cl)cc2)n1,inactive
12,CC1OCCC1=O (centres undefined),inactive
13,CC(C)(C)c1ccc(C=O)cc1,inactive
14,CN1CCN(C(c2ccccc2)c2ccccc2)CC1,inactive
15,CC(C)NC[C@@H](O)COc1cccc2ccccc12,inactive
16,OCC1(CO)COC(C(Cl)(Cl)Cl)OC1,inactive
17,NC[C@H]1O[C@H](O[C@H]2[C@H](O)[C@@H](O[C@H]3O[C@H](CO)[C@@H](O)[C@H](N)[C@H]3O)[C@H](N)C[C@@H]2N)[C@H](N)[C@@H](O)[C@@H]1O,inactive
18,CCC1NC(=O)c2cc(S(N)(=O)=O)c(Cl)cc2N1 (centres undefined),inactive
19,C1=C\CC/C=C\CC/1,inactive
20,CC(C)C[C@H](NC(=O)[C@@H](Cc1c[nH]c2ccccc12)NC(=O)[C@H](Cc1ccc(O)cc1)NC(=O)[C@H](CO)NC(=O)[C@H](Cc1c[nH]c2ccccc12)NC(=O)[C@H](Cc1cnc[nH]1)NC(=O)[C@@H]1CCC(=O)N1)C(=O)N[C@@H](CCCN=C(N)N)C(=O)N1CCC[C@@H]1C(=O)NCC(N)=O,inactive
21,COc1ccc(NS(=O)(=O)c2ccc(N)cc2)nn1,inactive
22,C=CCSSSCC=C,inactive
23,O=C1OC(=O)c2cccc3cccc1c23,inactive
24,OCC(O)CN1CCN(c2ccccc2)CC1 (centres undefined),inactive
25,CCC=O,inactive
26,NC(=O)[C@@H]1CSSCCC(=O)N[C@@H](CCCCN=C(N)N)C(=O)NCC(=O)N[C@@H](CC(=O)O)C(=O)N[C@H](Cc2c[nH]c3ccccc23)C(=O)N2CCC[C@H]2C(=O)N1 ([Mpa][hArg]GD[dW]PC-NH2; disulfide 1-7),inactive
27,C[C@@H](O)C(=O)O,inactive
28,O=Nc1ccc(NO)cc1,inactive

# From PubChem BioAssay (EPA / NIEHS)
